Compounds without any hit were thinned out: in the full panel of roughly 83,000, 20% have a hit.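 Each cell line was grown in a 96-well plate and treated with one concentration of compound for 48 hours. Values below 10 were considered active.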 Values without a mark were called inactive. Activity calls are given as the source filed them.

In the assay the test system is HL-60(TB) leukemia. In words: NCI-60 one-dose screen, 48 h (100 = growth as untreated, 0 = no growth, -100 = all killed). Particulars: 10 µM unless noted.
As to `O=[N+]([O-])c1ccc(O)c(S(=O)(=O)O)c1`, the growth is 101%. Under `CCCCNC1(C#N)CCN(Cc2ccccc2)CC1` stands 153%; under `S=C(SSC(=S)N(c1ccccc1)c1ccccc1)N(c1ccccc1)c1ccccc1`, 85.1%. Under `CCN(c1cc(-c2ccc(CN3CCC(/C=C/S(=O)(=O)c4ccccc4)CC3)cc2)cc(C(=O)NCc2c(C)cc(C)[nH]c2=O)c1C)C1CCOCC1` stands 23.4%.

In the case of `COc1cc(/C=C/c2cc(/C=C/c3ccc(O)c(OC)c3)n(C(=O)Nc3ccc(Cl)cc3)n2)ccc1O`, the growth was -20.9% (active). As for `CCNCCNc1cc(-c2ccc(Cl)c(Cl)c2)c(C#N)c2nc3ccccc3n12`, the figure is -62.3% (active); as for `CCn1c2ccccc2c2ccc(C(C)=O)cc21`, 118%; as for `Fc1ccc2[nH]cc(-c3nc(-c4ccsc4)cs3)c2c1`, 99.3%. As for `COc1ccc(Nc2ncnc3ccc(-c4cncc(NS(C)(=O)=O)c4)cc23)cc1Cl`, the figure is 3.01% (active); as for `NS(=O)(=O)c1ccc(C(=O)NN2C(=O)c3ccccc3C2=O)cc1`, 103%; as for `CCOC(=O)N1CCC(N=C2CSc3nnc(-c4cc(C(F)(F)F)cc(C(F)(F)F)c4)n3N2)CC1`, -40.7% (active).

As to `CCCCCCCCCCCCNC(=O)[C@H]1CSC(c2cc(Br)cs2)N1` (some centres not stated), the growth was -36.9% (active). For the molecule `O=C(Nc1ccccc1)c1sc(-c2cccc(C(F)(F)F)c2)cc1O`, the growth was 40.2%. Under `CCCCCCCC/C=C\CCCCCCCCOc1ccc(CC(=O)NCC[N+](C)(C)C)cc1` stands -35.7% (active); under `CC(=O)Nc1ccc(-c2cc3c(NCc4ccc(F)cc4)ncnc3s2)cc1`, 89.1%; under `CC1CCC2(C(=O)O)CCC3(C)C(=CCC4C5(C)CC(O)C(O)C(C)(CO)C5C(O)CC43C)C2C1C` (configuration not stated), 118%.

For the molecule `O=C(Nc1ccccc1O)c1ccccc1Nc1ccnc(C(F)(F)F)c1`, the growth was 68.3%. Take `Cn1cc(-c2nn3cc(-c4ccccc4)nc3s2)c2ccccc21`: the growth was 84.8%. Under `O=C(Nc1ccc(F)cc1F)c1cc(Cl)ccc1O` stands -31.4% (active); under `C=CC(=O)Nc1cccc(Oc2nc(Nc3ccc(N4CCN(C)CC4)cc3)nc3ccsc23)c1`, -62% (active). As for `CC(=O)OCC1OC(OC2=C(CC=C(Cl)Cl)C(=O)c3ccccc3C2=O)C(OC(C)=O)C(OC(C)=O)C1OC(C)=O` (configuration not stated), the figure is 0.376% (active); as for `COc1cc(-c2nn(-c3cccc(NC(=O)NCCNC(=O)c4cccc(C(F)(F)F)c4)c3)cc2-c2ccncc2)ccc1Cl`, 16.8%; as for `O=C(Nc1cccc2ccccc12)c1cc2c(cc1Br)OCO2`, 75.9%. For the molecule `C=C1c2c(C)nn(-c3ccc(S(N)(=O)=O)cc3)c2N(C)C23CC1C1(C)c4c(C)nn(-c5ccc(S(N)(=O)=O)cc5)c4N(C)C(C)(CC12)C3` (configuration not stated), the growth is 8.58% (active). For `Nc1c(C(=O)Nc2cccc3c2OCCO3)sc2nc3c(cc12)C(=O)CCC3`, the growth is 12.4%.

As for `COc1cc(-c2cc(/C=C3\C(=O)Nc4ccccc43)[nH]n2)cc(OC)c1OC`, the growth was -12.1% (active). Under `CC[n+]1ccc(Nc2ccc(NC(=O)c3ccc(Nc4cc[n+](CC)c5ccc([N+](=O)[O-])cc45)cc3)cc2)cc1` stands 66.9%; under `Nc1nc2ncc(CNc3ccc(C(=O)NC(CCC(=O)NC(CCC(=O)NC(CCC(=O)NC(CCC(=O)NC(CCC(=O)O)C(=O)O)C(=O)O)C(=O)O)C(=O)O)C(=O)O)cc3)nc2c(=O)[nH]1` (configuration not stated), 93.5%. As for `CC(=O)Nc1nc2c(s1)CCc1c-2cn(S(=O)(=O)c2ccccc2)c1-c1ccccc1`, the growth is 71%. Take `Cc1cc2c(cc1C)NC1=C(N2)OC(c2c3ccccc3cc3ccccc23)C1=O` (configuration not stated): the growth is 2.98% (active). As for `CC(=O)c1nc2ccccc2n1CCN1CCN(C)CC1`, the figure is 8.01% (active). As for `Nc1ccc(-c2ccc(-c3ccccc3N)c3[nH]c4ccccc4c23)cc1`, the figure is 5.47% (active). Under `C(=N\Nc1ccccn1)/c1ccccn1` stands 12.3%; under `Clc1ccc2c(c1)C(c1c[nH]c3ccccc13)(c1c[nH]c3ccccc13)CCO2`, 82%; under `N#CC1=C(N)Oc2c(c(=O)[nH]c3ccc(Cl)cc23)C12C(=O)c1ccccc1C2=O`, 99.8%. For `CSc1nc2ncncc2[nH]1`, the growth is 91.2%. Under `COc1cc2c(cc1OC)C(CC1(O)CCCCC1)N(S(=O)(=O)c1ccc(C)cc1)CC2` (configuration not stated) stands -25% [100 µM] (active).

For the origin of these results see PubChem BioAssay (NCI).
